High-throughput results: PubChem, National Center for Advancing Translational Sciences (NCATS)
NPC1 promoter act: activators of NPC1 promoter. Huh7 NPC1 promoter luciferase reporter, 24 h. Potency, µM (titrated, usually from 9.22 µM), actives largely listed as activators. 320,000 compounds, 2.4% hits. AID 485313; also: nearly all actives have a fitted effect of over 60% in size
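Huh7 cells stably carrying NPC1 promoter–luciferase, plated in Opti-MEM with 10% FBS for 2 h, were exposed to compound in DMSO for 24 h at 37 °C; luciferase reagent was added for 10 min and luminescence read.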
Rab9 promoter act: activators of Rab9 promoter | Huh7 Rab9 promoter-luciferase reporter, luminescence, 24 h | Potency, µM (highest dose often 9.22 µM), usual class: activators | 320,000 compounds, 2.8% hits | AID 485297; also: nearly all actives have a fitted effect of over 60% in size
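Stable Rab9-luc Huh7, 1500 cells/well, 2 h settle; cmpd in DMSO, 24 h, 37 °C/5% CO2; luciferase reagent 10 min RT; luminescence.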
ELG1 genotox: inducers of genotoxicity in HEK293T ELG1-luciferase cells. 330,000 compounds, 1.3% hits. Potency, µM (top dose mostly 46 µM), actives largely listed as activators. HEK293T ELG1-luciferase reporter, luminescence, 16 h. AID 504466; also: nearly all actives have a fitted effect of over 60% in size
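HEK293T cells expressing luciferase-tagged ELG1 were exposed to compound or DMSO vehicle for 16 hr at 37 °C and 5% CO2. Luciferase activity was then measured with ONE-Glo after 30 min at room temperature.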
FLuc counter: firefly luciferase modulation, counter-screen for miR-21 project; purified FLuc, Km substrates, luminescence inhibition; 360,000 compounds, 6.9% hits; Potency, µM (top dose mostly 57.5 µM), hits mostly inhibitors; P08659; AID 588342; also: nearly all actives have a fitted effect of over 55% in size
Target sequence (P08659 whole entry, looked up): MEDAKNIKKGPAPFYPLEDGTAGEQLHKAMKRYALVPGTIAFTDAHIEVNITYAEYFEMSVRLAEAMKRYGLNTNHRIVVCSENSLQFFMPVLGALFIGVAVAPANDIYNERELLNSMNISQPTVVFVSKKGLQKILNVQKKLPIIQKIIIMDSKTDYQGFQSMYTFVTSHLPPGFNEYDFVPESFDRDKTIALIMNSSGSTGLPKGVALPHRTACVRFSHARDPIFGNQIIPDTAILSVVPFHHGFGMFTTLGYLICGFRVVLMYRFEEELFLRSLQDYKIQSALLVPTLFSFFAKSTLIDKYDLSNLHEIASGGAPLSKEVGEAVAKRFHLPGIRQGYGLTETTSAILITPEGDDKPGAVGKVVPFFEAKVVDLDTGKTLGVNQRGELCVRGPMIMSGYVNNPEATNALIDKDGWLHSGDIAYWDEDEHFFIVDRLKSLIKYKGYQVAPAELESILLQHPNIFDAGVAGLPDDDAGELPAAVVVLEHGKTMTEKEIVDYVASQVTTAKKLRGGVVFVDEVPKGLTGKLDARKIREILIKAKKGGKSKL
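Biochemical qHTS of compounds, final roughly 60 µM downward over six points, against 10 nM purified firefly luciferase using Km concentrations of substrates (10 uM D-luciferin, 10 uM ATP) in Tris acetate pH 7.5 buffer; luminescence output.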
SMN2 splice up: SMN2 splice variant enhancement. HEK293 SMN2-luciferase splicing reporter, luminescence, 30-36 h. 210,000 compounds, 2.8% hits. Potency, µM (titrated, usually from 46.1 µM), hits mostly activators. AID 1458; also: nearly all actives have a fitted effect of over 55% in size
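HEK293 cells carry an SMN2 minigene-luciferase reporter in which exon 7 inclusion puts luciferase in frame. Cells were seeded at 2000 cells/well, attached for 10-12 hours, then exposed to compounds for 30-36 hours at 37C before ONE-Glo luminescence.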
Numbers stand for hits; 0 = inactive; ? = inconclusive; - = not tested or not shown; ! = not confirmed by another sample; [ ] = remark or other dose. Hits are enriched below; roughly 7.5% of the tested compounds scored in any of these assays. Calls follow the shape of the dose curve; as a rule, active = well fitted curve in the direction sought with a large enough effect; inconclusive = small, poorly fitted or top-dose-only effect, or another doubt; inactive = no such curve, though single readings can be large; an effect the other way counts as inactive or inconclusive.

SMILES | NPC1 promoter act | Rab9 promoter act | ELG1 genotox | FLuc counter | SMN2 splice up
O=C(Nc1ccc2nc(-c3ccccc3)[nH]c2c1)c1cccs1 | 0 | ? | ? | 5.36µM | 0
O=C(CCn1c(=O)c2cccn2c2cccnc21)N1CCN(c2ccc(Cl)cc2)CC1 | - | - | - | 0 | -
O=C(CCN1C(=O)C2CCCCC2C1=O)Nc1cc([N+](=O)[O-])ccc1Cl (stereo not given) | 0 | 0 | 0 | 0 | -
COc1cc(/C=C(\C#N)c2nc3ccccc3o2)ccc1O | 0 | 0 | ? | 7.6µM | -
COc1ccc(-c2csc(NC(=O)c3ccccc3S(C)(=O)=O)n2)cc1 | 0 | 0 | 0 | ? | 0
COc1ccc2nc(SCC(=O)O)nc(C)c2c1 | 0 | 0 | 0 | 0 | 0
Cc1nc2ccccc2n1CC(=O)c1ccccc1 | 0 | 0 | 0 | 0 | -
CCOc1c2ccc(C(=O)NCc3ccc(C)cc3)cc2nn1CC | 0 | 0 | 0 | 0 | 12.6µM
COc1cc(/C=N/Nc2ccc(F)cc2F)cc(OC)c1O | 0 | 0 | 0 | 16.9µM | 0
CCC(C)NC(=O)c1ccccc1SC (stereo not given) | 0 | 0 | 0 | 0 | 0
Cc1cccc(C)c1OCC(=O)Nn1c(COc2ccccc2)nc2ccccc2c1=O | 0 | 0 | 0 | ? | 0
CCN1C(=O)c2ccccc2S(=O)(=O)c2ccc(C(=O)NCc3ccccc3Cl)cc21 | - | - | - | 0 | 0
COc1ccc(NC(=O)CC2CCCCC2)cc1OC | 0 | 0 | 0 | 0 | 0
O=C(CC1CCCC1)Nc1ccc(Br)cc1 | ? | ? | ? | 16.9µM | -
Cc1nnc(SCC(=O)Nc2ncc(Cl)cc2Cl)n1Cc1ccccc1 | 0 | 0 | 0 | 0 | 0
CCOC(=O)C1CCCN(C(=O)c2cc(Nc3ccc(OC)c(OC)c3)nc3ccccc23)C1 (stereo not given) | 0 | 0 | 0 | 11µM | 0
Cc1ccc(C(=O)N2CCC(C(N)=O)CC2)cc1NC(=O)c1nsc2ccccc12 | - | - | - | 0 | -
O=C(O)CCSCC(=O)c1ccc2c(c1)OCCO2 | 0 | 0 | 0 | 11µM | ?
Cn1c(-c2ccc(F)c(F)c2)cc2onc(-c3ccccc3)c2c1=O | 0.79µM | 1.1µM | 2.3µM | 1.3µM | -
O=S(=O)(Nc1ccc(N2CCOCC2)cc1)c1cc(Cl)ccc1Cl | 0 | 0 | 0 | 0 | -
Cc1ccc(Nc2nnc(SCC(=O)NCc3ccco3)s2)cc1 | 0 | 0 | 0 | 13µM | 0
COc1cccc(C(=O)/C=C/c2ccc(SC)cc2)c1 | 0 | 0 | 0 | 3.38µM | 0
O=C(Nc1cccc(F)c1)N1CCCC2(CCNCC2)C1 | - | - | - | - | 0
CC(=O)Nc1ccc(C(=O)OCC(=O)c2cccc([N+](=O)[O-])c2)cc1 | 0 | 0 | 0 | 0 | 0
C=C(C)CSc1nc2c(c(=O)[nH]c(=O)n2C)n1Cc1ccccc1 | 0 | 0 | 0 | 0 | -
SMILES | NPC1 promoter act | Rab9 promoter act | ELG1 genotox | FLuc counter | SMN2 splice up
Cc1cccc(NS(=O)(=O)c2nnc(NC(=O)C3CCCCC3)s2)c1 | 0 | 0 | 0 | 6.7µM! | -
CC(=O)C(/C=N/c1cc(-c2ccc(C)cc2)nn1-c1ccccc1)=C(\C)O | 4µM | 4µM | ? | ? | ?
CC(C)c1ccc(-c2nnc(N)s2)cc1 | 3.2µM | 2.2µM | 18µM | 1.9µM | 14µM
CC(C)OCCCNC(=O)C(=O)NCCCOC(C)C | 0 | 0 | 0 | 0 | 0
CCCc1cc(=O)[nH]c(Nc2ccc(O)cc2C)n1 | - | - | - | 0 | 0
COc1ccc(N2CC(O)=C(c3nc4ccccc4s3)C2=N)cc1 | 0 | 0 | ? | 0 | 0
CCCCC(CC)CNC(=O)c1ccc2c(=O)n(CCOC)c(=O)[nH]c2c1 (stereo not given) | - | - | - | 0 | 4µM
COc1ccc(C(=O)Oc2ccc(C(c3c(C)[nH][nH]c3=O)c3c(C)[nH][nH]c3=O)cc2)cc1 | - | - | - | 17µM | 0
C/C(=N\NC(=O)c1cc2c(s1)CCC(C)C2)c1ccc[nH]1 (stereo not given) | 1.8µM | 1.6µM | ? | 0.76µM | -
O=C(Nc1ccc([N+](=O)[O-])cc1)c1ccc(S(=O)(=O)N2CCCC2)cc1 | 0 | 0 | 0 | 0 | -
CCOc1ccc(C(=O)Nc2ccc3nc(N4CCN(CC)CC4)cc(C)c3c2)cc1 | 0 | 0[1.84 µM] | 0 | ? | -
Cc1ccc2[nH]c(=O)c(CN(CC3COCCO3)C(=O)Nc3ccccc3F)cc2c1 (stereo not given) | 0 | 0 | 0 | 0 | 0
Cc1occc1C(=O)Nc1nccs1 | 0 | 0 | 0 | 0[2.3 µM] | 0
O=C(NCCC(=O)N(Cc1ccco1)Cc1cccs1)c1ccc([N+](=O)[O-])cc1 | 0 | 0 | 0 | 0 | -
c1ccc(-c2cnc(CSc3nnc4ccccn34)o2)cc1 | 1.6µM | 1µM | 4.1µM | 11µM | 11µM
CCCCNC(=O)Nc1nnc(-c2ccc(OCC)cc2)o1 | 0 | 0 | 0 | 0 | 0
CCC(=O)Nc1ccc(NC(=O)/C=C/c2ccc(Cl)cc2)cc1 | 0 | 0 | 0 | 0 | -
CCN1CCN(C(=O)CN2C(=O)c3ccccc3S2(=O)=O)CC1 | ? | 2.51µM | ? | ? | -
COc1ccc(-c2csc(NC(=O)c3ccccc3C(=O)O)n2)cc1 | 0 | 0 | 0 | 15µM | 0
Nc1ccc(C(=O)Nc2nccs2)cc1 | ? | 4µM | ? | ? | 13µM
CCc1cc(=O)oc2cc(OC(=O)c3ccco3)ccc12 | 0 | 0 | 0 | 0 | -
Cn1nc(C(F)(F)F)c(-c2ccc(Br)cc2)c1NC(=O)Nc1ccc(F)cc1F | 0 | 0 | 0 | 0 | -
Cc1ccccc1/C=C1\CCCc2ccccc2C1=O | 3.98µM | 0.891µM | ? | 2.39µM | 10µM
CCc1cc(C(=O)OC)c(NC(=O)c2ccoc2C)s1 | 0 | 0[1.84 µM] | 0 | 0 | -
CC(C)Nc1nnc(SC(C)C(=O)Nc2ccc(N3CCOCC3)cc2)s1 (stereo not given) | 0 | 0 | 0 | ? | -
SMILES | NPC1 promoter act | Rab9 promoter act | ELG1 genotox | FLuc counter | SMN2 splice up
O=C(N/N=C/c1ccncc1)c1ccc(OCc2ccccc2)cc1 | 0 | 0 | 0 | 0 | -
Cc1ccccc1-c1nnc(SCC(=O)N2CCCc3ccccc32)o1 | - | - | - | ? | 0
CCC(C)NC(=O)CSc1nnc(-c2cc(-c3ccc(C)cc3)nc3ccccc23)n1N (stereo not given) | 0 | 0 | 0 | 11µM | 0
CCc1ccc(OCC(=O)Nc2cccc3nsnc23)cc1 | 0 | 0 | 0 | 16.9µM | 0
O=C(/C=C/Nc1ccccc1)c1ccc(Cl)cc1Cl | 0.35µM | 0.5µM | 0.92µM | 0.38µM | -
O=C(Nc1cccc(S(=O)(=O)NC2=NCCC2)c1)c1ccc(OC(F)F)cc1 | 0 | 0 | 0 | 10.7µM | -
Cc1cc(C(=O)N/N=C/c2cccc([N+](=O)[O-])c2O)n[nH]1 | 0 | 0 | 0 | 15µM | 0
COc1ccc(C(=O)/C=C/c2ccccc2F)c(OC(=O)c2ccc([N+](=O)[O-])cc2)c1 | ? | ? | ? | ? | 0
Cc1ccc2cc(NC(=O)c3ccccc3)ccc2n1 | 0.562µM | 0.398µM | 1.83µM | 1.9µM | -
CCCCN1C(=O)/C(=C/C=C2/CC(C)(C)CN2C)SC1=S | 0 | ? | ? | 9.5µM | 0
O=C(/C=C/c1ccccc1Cl)NCc1ccco1 | ? | 0 | 0 | 23.9µM | 0
COc1ccc(-c2nc(C)c(CCNC(=O)c3cccs3)s2)cc1OC | - | - | - | 17µM | -
